In the supplement of paper PMC6555819:

Key:
Assay in all cases: PBM binding z-score (relative to random genomic background probes); higher = stronger binding; sequences stand for … in GC…GCGATTGACAGCGTAGAATGAAGG
[1] = system: PPARg:RXRa DBDmut IVT, anti-RXR (DBD mutation: RXRa K156A/R161A, NR concentration 270 nM, RXRa partner concentration 90 nM)
Procedure, shortened: (§1)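 Random background probes are the reference for binding z-scores. These scores derive from regression-normalized fluorescence on custom Agilent 4×180K protein-binding microarrays incubated 1 h with ligand-free nuclear receptor dimers. Binding was detected with antibodies against each partner (one per run).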

[2] = system: PPARg:RXRa IVT, anti-PPARg (NR concentration 270 nM, RXRa partner concentration 90 nM)
Procedure, shortened: as §1

[3] = system: PPARg DBDmut:RXRa IVT, anti-PPARg (DBD mutation: PPARg1 K132A/R137A, NR concentration 270 nM, RXRa partner concentration 90 nM)
Procedure, shortened: as §1

[4] = system: PPARg DBDmut IVT, anti-PPARg (DBD mutation: PPARg1 K132A/R137A, NR concentration 270 nM)
Procedure, shortened: as §1

[5] = system: PPARg homodimer (NR concentration 180 nM)
Procedure, shortened: as §1

[6] = system: PXR:RXRa (NR concentration 270 nM, RXRa partner concentration 90 nM)
Procedure, shortened: as §1

[7] = system: PXR homodimer (NR concentration 270 nM)
Procedure, shortened: as §1

[8] = system: RARa:RXR (NR concentration 270 nM, RXRa partner concentration 90 nM)
Procedure, shortened: as §1

[9] = system: RARa homodimer (NR concentration 270 nM)
Procedure, shortened: as §1

[10] = system: RARb:RXRa (NR concentration 270 nM, RXRa partner concentration 90 nM)
Procedure, shortened: as §1

Sequence | PBM binding z-score [1] | PBM binding z-score [2] | PBM binding z-score [3] | PBM binding z-score [4] | PBM binding z-score [5] | PBM binding z-score [6] | PBM binding z-score [7] | PBM binding z-score [8] | PBM binding z-score [9] | PBM binding z-score [10]
AGAACGAGGGTACGCTGAGTTGATAGCAGAGTAG | 1.48 | 0.725 | 0.215 | 0.0529 | -0.458 | 0.223 | 0.15 | -0.0408 | -0.807 | 0.364
ATAGGTAGGTTAAGGGTCATTCAGGTTGGTTCGC | 3.71 | 5.35 | 3.33 | 1.88 | 4.75 | 5.63 | 3.61 | 6.1 | 3.3 | 3.83
TCATCTAGGTAAAAGGTGAAAGTCGGTGTGGTAA | 5.49 | 5.73 | 2.1 | 1.06 | 2.69 | 1.53 | 0.241 | 2.8 | 1.26 | 2.15
CGTCAAAGTTCAACGAAGGTAACGTAAAGCACGC | 0.66 | 1.92 | 0.175 | 0.224 | 2.37 | 4.52 | 2.37 | 3.37 | 0.936 | 5.18
CGTACTGGGCCAAAGGTCATTGATTCCAATGCTC | 5.43 | 7 | 0.296 | -0.116 | 4.18 | 5.73 | 2.15 | 6.41 | 1.62 | 4.54
AATCGGAGGACAAAGGTCAGAGCTACGCCAGTGA | 0.506 | 4.15 | 0.0778 | -0.0229 | 2.97 | 3.75 | 0.501 | 4.48 | 0.693 | 4.54
CCAGACAGGTGAAAGGTAACTCAATCTGGTACGC | 2.13 | 2.83 | -0.064 | -0.205 | 1.32 | 1.09 | 0.164 | 2.31 | 0.578 | 1.11
ACAGACAAGTGATGAAGGTAACTCAGGCTATCAT | -0.565 | -0.0204 | 0.0249 | -0.152 | -0.0362 | -0.39 | -0.0518 | -0.0214 | 0.43 | -0.307
TCGAGGAGGTTAGGGGCATTCAGAATGGCGTCGA | 1.17 | 0.304 | -0.348 | -0.472 | 1.01 | 1.03 | 0.679 | 0.889 | 0.232 | 1.62
ATACCAAGGTGATCGTGAGGTCTTTGATACTAAC | 0.237 | 1.08 | 0.449 | 0.702 | 0.551 | 0.655 | -0.114 | 0.833 | 0.255 | 0.705
TCTTGTAGATCAACAGGAGGTGAAGAAAGATCGA | 1.56 | 1.14 | -0.0745 | 1.41 | -0.39 | 0.179 | -0.438 | 0.154 | -0.0996 | 0.194
CCGACTGGGGCATCAGGTTACCATAAGCCAGCCC | 3.34 | 3.84 | -0.621 | -1.56 | 0.326 | -0.505 | -0.821 | -0.109 | -0.776 | 1.01
TCTTGTAGATCGAAGGTTAAGAAAGCCGAAGCCT | 1.1 | 1.32 | -0.629 | -0.226 | 0.155 | 0.143 | -0.658 | 0.948 | -0.208 | 0.667
CCTAGCAGGCCAATCTGGGTCAGTCAAGGCTTGA | 3.27 | 3.61 | -0.788 | -1.02 | -0.0146 | 0.0599 | -0.751 | 0.0549 | -0.68 | 1.28
GCTCGGAGGACTAGGTCAGAGCTTTGTCCGTAGA | 2.42 | 2.73 | -1.06 | -1.65 | -0.329 | -0.496 | -0.984 | -0.285 | -1.53 | 1.27
AGAATGAGGGCACGCTGAGTTGATAGCAGAGTAG | 5.59 | 4.73 | 1.66 | 0.551 | 0.535 | 1.48 | 0.452 | 1.18 | -0.371 | 2.62
GCTATTAGTTGCAAGGGCAACCGAATGATTCTCG | 0.729 | 0.0802 | -0.249 | -0.171 | 0.499 | 0.243 | 0.11 | -0.00266 | -0.474 | 1.37
TGTACAGGGTCAAAGGCCAGAGTACGAATGTCGA | 2.29 | 5.22 | 1.24 | 1.55 | 1.87 | 4.52 | -0.0944 | 6.38 | 0.38 | 4.42
CCGACTGGGGCAAGGTTACCAGAACGCACAGCCA | 2.21 | 3.49 | -0.808 | -1.44 | 0.502 | 0.259 | 0.151 | 0.58 | -0.644 | 1.63
ATCGAAAGGTCGAGGTGAGTAAAGAGAAAGGGAA | 0.198 | 1.99 | 1.11 | 0.693 | 1.75 | 2 | 0.184 | 2.88 | 0.627 | 3.95
ATCGAAAGGTCGAGGTGAGCATAGAGAAAGGGAA | 0.593 | 2.74 | 0.675 | 0.756 | 1.39 | 2.2 | -0.0822 | 3.17 | 0.169 | 4.27
TAGCCTGGGTCAGATCGGGCCAGTATACGCTATA | -0.428 | 0.885 | -0.83 | -0.762 | -0.849 | 0.931 | -0.947 | 0.69 | -0.739 | 2.33

Sequence | PBM binding z-score [1] | PBM binding z-score [2] | PBM binding z-score [3] | PBM binding z-score [4] | PBM binding z-score [5] | PBM binding z-score [6] | PBM binding z-score [7] | PBM binding z-score [8] | PBM binding z-score [9] | PBM binding z-score [10]
ACAGACAGGTGATGAAGGTAATTCAGGCTATCAT | 0.125 | 0.521 | 0.823 | 0.3 | 0.3 | -0.0311 | -0.169 | 0.367 | 0.165 | 0.161
CCTTGCGGGTCACGAGGTTATAGCACGACGAGCG | 5.74 | 6.59 | 3.45 | 2.14 | 3.48 | 4.41 | 0.214 | 6.01 | 0.851 | 4.47
CCAACTGGGCCAAGGTCATTGATCAGTCAAAGCA | 4.04 | 4.58 | -0.617 | -0.824 | 1.58 | 3.11 | 0.914 | 3.22 | 0.0494 | 3.39
TAGCCTAGGTCATGCGGGCGAGTATAGTGTCGGC | 1.54 | 2.78 | -0.28 | -1 | 0.366 | 0.704 | -0.37 | 1.97 | -0.358 | 3.54
TCTTGTAGATCACCAGGTTAAGAAAGCTGGCCAA | 2.51 | 1.98 | -0.0157 | 0.181 | 0.18 | 0.513 | -0.16 | 0.889 | 0.399 | 0.639
TGACCAAGGTGAAGGTCGTTGATCCCTCTGTAGA | 1.27 | 2.71 | -0.305 | -0.387 | 0.818 | 1.26 | -0.313 | 1.8 | -0.922 | 2.11
TCTAGGTGGTCAAAGGTCACACACTCGAAATGCG | 3.06 | 5.9 | 1.01 | 1.59 | 4.5 | 6.19 | 1.82 | 7.34 | 2.69 | 5.22
CCTTACGGGTCACACCAGGTTATAGCATCGGAGT | 2.98 | 4.37 | 0.627 | -0.128 | 2.63 | 5.3 | 0.565 | 5.06 | 1.44 | 4.06
TCTAGCCGGCCAGAGGGTCACTCAAGAGGTACGG | 0.224 | -0.0177 | -0.893 | -1.23 | 0.24 | 1.48 | -0.354 | 2.24 | -0.43 | 2.08
CGTCAAAGTTCAGGGTAACGTAACAGAAAGCAGC | 0.483 | 1.35 | 0.319 | 0.192 | 2.87 | 2.66 | 1.67 | 2.17 | 1.09 | 4.33
CTACCAAGGTGAACAAGGTTGTTGATTACTATTC | 2.39 | 2.42 | -0.144 | 0.038 | 0.436 | 1.04 | 0.435 | 0.73 | 0.287 | 1.57
TCTATTAGTTGAAGGGGAACCGACGAGTCCGTTT | 3 | 0.249 | 1.26 | 0.473 | 1.97 | 1.04 | 1.09 | 0.424 | 1.8 | 0.752
TCTATTAGTTGAAGGGCACCCGACGAGTCCGTTT | 2.29 | 0.553 | 0.299 | 1.3 | 1.25 | 0.824 | 1 | 0.844 | 1.45 | 1.36
CAGCCTAGGTCAGGGCCAGAATAGGAGGAACGTT | 1.51 | 1.55 | -0.6 | -1.51 | 0.276 | 0.146 | -0.618 | 0.927 | -0.25 | 3.49
CCGACTCGGGCATAAGGTTACCATAAGCCAGCCC | 0.661 | -0.167 | -1.02 | -2 | 0.278 | 0.0235 | -0.204 | 0.884 | -0.315 | 1.36
AGTCAAAGTTCACTAGGTAAGGTAAGATTCAGCT | 1.79 | 4.24 | 1.06 | 0.795 | 2.55 | 3.83 | 2.61 | 3.3 | 1.36 | 4.8
CGCCCAAGGTCAAAGGTCAGTGAAGAGATGACGG | 3.58 | 5.36 | 0.645 | 0.0371 | 3.28 | 7.03 | 1.41 | 8.49 | 1.99 | 6.04
AGAATGAGGTTATTAAGATCAGGGAATTGCGGTC | 3.22 | 2.5 | 1.04 | 0.418 | 1.11 | 1.48 | 0.762 | 1.56 | 0.273 | 1.46
CGAACTAGGTCAAAGACAGTGAATCTCCGCACGC | 8.07 | 8.21 | 4.15 | 2.23 | 1.24 | 1.06 | 0.0351 | 1.82 | 0.463 | 3.74
CGTCCAAGGTCAAAGGTCAGTGCAGAGATGACGG | 3.55 | 5.49 | 1.33 | 1.29 | 4.31 | 7.08 | 2.79 | 9.23 | 3.59 | 5.77
TTTTGTAGATCAAGCAGGTTAAGAAAGCCTGAGT | 0.762 | 1.22 | 1.82 | 1.21 | 0.487 | 0.303 | 0.386 | 0.469 | 0.538 | 0.329
GCTATTAGTTGAAAGGACAACCGAATGATTCTCG | 0.447 | -0.166 | 0.553 | 0.18 | 0.735 | -0.372 | 0.0666 | -0.189 | 1.02 | 1.32
